Laboratory results as given in PubChem BioAssay (NCATS).
Inconclusive results are not listed. Calls of active or inactive are those of the source. The call rests on the fitted dose curve; in most records, active means well fitted inhibition curve with a large enough effect; inconclusive means small, poorly fitted or top-dose-only effect; inactive means flat fitted curve, though single readings scatter.

Target: Calcium and integrin-binding protein 1 (Homo sapiens) (UniProt Q99828)
Assay: Primary qHTS for Identification of Calcium Integrin Binding Protein 1 (CIB1) Competitor (AID 1508620)
Conditions: CIB1-GST / FITC-alphaIIb peptide fluorescence polarization; series mostly up to 114 µM
How it was run: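 Fluorescence polarization competition: CIB1-GST (1 uM final) preincubated with compound 15 min at room temperature, then FITC-labeled alphaIIb peptide (100 nM final) added for another 15 min. Polarization read at Ex 480/Em 540.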
Potency means the concentration at half of the fitted maximal effect.

Calcium and integrin-binding protein 1 (Homo sapiens), sequence (Q99828 whole entry, looked up): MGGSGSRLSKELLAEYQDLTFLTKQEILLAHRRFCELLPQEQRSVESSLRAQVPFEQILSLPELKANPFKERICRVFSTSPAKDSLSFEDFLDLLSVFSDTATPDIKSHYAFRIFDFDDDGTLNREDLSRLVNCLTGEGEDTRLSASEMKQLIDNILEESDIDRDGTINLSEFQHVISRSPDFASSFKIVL

| Structure (SMILES) | Potency |
| --- | --- |
| CC1(C)OB(c2ccc(O)c3ncc(N4CCNCC4)cc23)OC1(C)C | 50.1 µM (active) |
| c1ccc(-n2ccc(-c3nnc4n3CCCCC4)c2)cc1 | 79.4 µM (active) |
| O=C(O)c1ccccc1SC1=NS(=O)(=O)c2ccccc21 | inactive |
